Screening data: PubChem BioAssay, National Center for Advancing Translational Sciences (NCATS)
NPC1 prom act = qHTS Assay for NPC1 Promoter Activators; 320,000 compounds, 2.4% hits; AID 485313, 2010; Potency, µM (highest dose often 9.22 µM), for inactives: at the highest dose activation, hits mostly activators; Huh7 NPC1 promoter luciferase reporter, 24 h; note: % of control where 0% means no effect; nearly all actives have a fitted effect of over 60% in size
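Huh7 cells stably carrying NPC1 promoter–luciferase, plated in Opti-MEM with 10% FBS for 2 h, were exposed to compound in DMSO for 24 h at 37 °C; luciferase reagent was added for 10 min and luminescence read.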
SMN2 splice up = qHTS Assay for Enhancers of SMN2 Splice Variant Expression; Potency, µM (titrated, usually from 46.1 µM), inactives show top-dose activity change, positive = activation, actives largely listed as activators; 210,000 compounds, 2.8% hits; HEK293 SMN2-luciferase splicing reporter, luminescence, 30-36 h; note: % of control where 0% means no effect; nearly all actives have a fitted effect of over 55% in size
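HEK293 cells carry an SMN2 […]–luciferase reporter in which exon 7 inclusion puts luciferase in frame. Cells were plated 10-12 h before compound addition, then incubated 30-36 h at 37C. ONE-Glo luminescence was read; sodium butyrate at 4.5 mM final served as control.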
ELG1 genotox = qHTS screen for small molecules that induce genotoxicity in human embryonic kidney (HEK293T) cells expressing luciferase-tagged ELG1 | HEK293T ELG1-luciferase reporter, luminescence, 16 h | Potency, µM (highest dose often 46 µM), inactives show at the highest dose activity change, positive = activation, actives largely listed as activators | 330,000 compounds, 1.3% hits | AID 504466, 2011; note: % of control where 0% means no effect; nearly all actives have a fitted effect of over 60% in size
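Step 1: seed 2,000 HEK293T ELG1-luciferase cells per well. Step 2: add compound or DMSO, incubate 16 hr at 37 °C. Step 3: ONE-Glo, 30 min at room temperature, read luminescence.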
Rab9 prom act = qHTS Assay for Rab9 Promoter Activators; Potency, µM (top dose mostly 9.22 µM), inactives show at the top dose activation, negative = inhibition, usual class: activators; Huh7 Rab9 promoter-luciferase reporter, luminescence, 24 h; AID 485297, 2010; 320,000 compounds, 2.8% hits; note: % of control where 0% means no effect; nearly all actives have a fitted effect of over 60% in size
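Using Huh7 cells stably transfected with Rab9 promoter–luciferase, compounds were incubated 24 h at 37 °C, 5% CO2; luciferase luminescence was read 10 min after reagent addition.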
FLuc counter = qHTS profiling assay for firefly luciferase inhibitor/activator using purifed enzyme and Km concentrations of substrates (counterscreen for miR-21 project). purified FLuc, Km substrates, luminescence inhibition. 360,000 compounds, 6.9% hits. Luciferin 4-monooxygenase (Photinus pyralis), P08659. Potency, µM (highest dose often 57.5 µM), for inactives: at the top dose activity change, negative = inhibition, usual class: inhibitors. AID 588342, 2011;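 note: plate controls were vehicle for no effect and reference inhibitor for full effect; nearly all actives have a fitted effect of over 55% in size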
Target sequence (P08659 whole entry, looked up): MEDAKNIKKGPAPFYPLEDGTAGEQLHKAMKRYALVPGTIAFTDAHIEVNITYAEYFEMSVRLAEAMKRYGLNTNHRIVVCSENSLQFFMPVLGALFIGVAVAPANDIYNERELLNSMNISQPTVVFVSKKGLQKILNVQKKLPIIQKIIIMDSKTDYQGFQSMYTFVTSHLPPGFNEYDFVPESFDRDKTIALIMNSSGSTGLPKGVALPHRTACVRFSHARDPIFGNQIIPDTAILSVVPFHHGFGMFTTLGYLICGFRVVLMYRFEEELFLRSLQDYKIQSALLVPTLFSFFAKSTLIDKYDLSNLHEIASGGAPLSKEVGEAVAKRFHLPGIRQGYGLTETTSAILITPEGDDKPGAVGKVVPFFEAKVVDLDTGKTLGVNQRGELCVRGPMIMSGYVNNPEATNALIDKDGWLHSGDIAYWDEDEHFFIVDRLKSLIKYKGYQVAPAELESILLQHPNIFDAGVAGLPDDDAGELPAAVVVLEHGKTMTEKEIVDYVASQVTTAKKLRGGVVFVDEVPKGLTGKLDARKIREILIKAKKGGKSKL
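Purified P. pyralis luciferase (10nM final) with 10uM D-luciferin and 10uM ATP (Km levels) in 50mM Tris acetate pH 7.5, 10mM Mg acetate, 0.01% Tween-20, 0.05% BSA; qHTS 6-point titration, ~60 µM downward; luminescence read.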
ELG1 DNA repair = qHTS screen for small molecules that inhibit ELG1-dependent DNA repair in human embryonic kidney (HEK293T) cells expressing luciferase-tagged ELG1. HEK293T ELG1-luciferase reporter, luminescence, 16 h; DNA damage induced by 5-fluorouridine. 330,000 compounds, 2.3% hits. Potency, µM (series often up to 46.1 µM), for the others: top-dose activity change, negative = inhibition, actives largely listed as inhibitors; note: % is set by controls: 0 for no effect and ±100 for the full control effect; nearly all actives have a fitted effect of over 55% in size
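DMSO vehicle served as the neutral condition. Each well held 2,000 cells given 5-fluorouridine plus compound; after 16 hr at 37 °C/5% CO2, ONE-Glo was added and luciferase measured 30 min later.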
Starred values were filed as active, the others as inactive; ? = inconclusive; . = no result given. Most compounds without a hit are left out; they make up all but 9.2% or so of the library. Calls come from the whole dose curve; as a rule, active = well fitted curve in the direction sought with a large enough effect; inconclusive = small, poorly fitted or top-dose-only effect, or another doubt; inactive = no such curve, though single readings can be large; an effect the other way counts as inactive or inconclusive. Potency is the fitted concentration of half-maximal effect.

SMILES | NPC1 prom act | SMN2 splice up | ELG1 genotox | Rab9 prom act | FLuc counter | ELG1 DNA repair
COc1ccccc1-c1nc(-c2ccncc2)no1 | 2µM* | 13µM* | ? | 2µM* | 6.7µM* | ?
Cc1ccc(S(=O)(=O)NCc2nc3cccnc3n2Cc2ccccc2Cl)c(C)c1 | . | . | . | . | 1% | .
O=C(N=C1N=C2C=CC(Br)=CN2Cc2ccccc21)c1ccc([N+](=O)[O-])cc1[N+](=O)[O-] | 3.5µM* | . | ? | 3.5µM* | 12µM* | ?
Cc1ccc(S(=O)(=O)N(C)c2ccc(OC(=O)CN3C(=O)NC4(CCCC4)C3=O)cc2)cc1C | 6% | . | -7% | -4% | 6% | 1%
O=C(Cc1csc(NC(=O)Nc2ccc(Cl)cc2)n1)NC1CCCC1 | 17% | . | 0% | -3% | 4.8µM* | 4%
O=C(Nc1ccc(C(=O)N2CCCCC2)cc1)c1nsc2ccccc12 | . | . | . | . | 1.3µM* | .
COc1ccc(OC)c(NC(=O)c2ccc(Cl)cc2)c1 | 1% | -2% | 2% | 3% | ? | 5%
CC(=O)N/C(N)=N/c1nc2cc([N+](=O)[O-])ccc2o1 | ? | . | ? | 3.2µM* | ? | ?
O=S(=O)(c1cccc(C(F)(F)F)c1)N1CCCC1c1cccnc1 (configuration not stated) | 3% | . | -1% | -4% | -2% | 1%
CC(=O)Nc1ccc(S(=O)(=O)Oc2cccc(/C=C3\SC(N)=NC3=O)c2)cc1 | 0% | 6% | 29% | 4% | 1% | 2%
CCOc1cccc(/C=C/c2ccc3cccc(O)c3n2)c1O | ? | . | 23µM* | ? | 5.4µM* | ?
COc1cc(SC)ccc1C(=O)NCC1CCCCC1 | 30% | . | ? | 20% | 15µM* | ?
CCOC(=O)N1CCC(Nc2c(NCCCN3CCN(C4CCCCC4)CC3)c(=O)c2=O)CC1 | 1% | 3% | 2% | -2% | 1% | 3%
COc1ccc(/C=N/NC(=O)c2cc3cc(OC)c(OC)cc3[nH]2)cc1 | -2% | . | 1% | 0% | ? | -28%
COc1ccccc1OCC(=O)OC/C(O)=C(\C#N)c1nc2ccccc2[nH]1 | 4% | 1% | ? | -7% | ? | ?
CCOc1ccc(NC(=O)N(Cc2cn(CC)c3ccccc23)C2CCCCCC2)cc1 | . | ? | . | . | -14% | .
C/C(=N\NC(=O)c1ccccc1F)c1cccc(NC(=O)c2ccccc2)c1 | 24% | . | ? | 11% | 2.7µM* | ?
CCn1ncc(C(=O)Nc2cccc(Cl)c2)c1C | 3% | 13µM* | ? | ? | 9.5µM* | ?
